Results reported in the supplement of paper PMC12350171.
Structures can show the parent of a compound that is named as a salt.

Assays:
Conditions in all cases: 20 µM
[1] = tested on: Salmonella enterica typhimurium; test: growth AUC normalised to DMSO control (fraction of control); higher = less growth inhibition, active = hit call of the paper
Summary of the method: (§1)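 Pathogens were passaged twice under anaerobic conditions, then inoculated into pre-reduced mGAM plates at a starting OD578 of 0.01, with compound at 20 μM and 1% DMSO, and sealed with breathable membranes. For Haemophilus parainfluenzae, the medium was supplemented with hemin and NAD. OD578 was read every hour for 24 h in three biological replicates. Growth-curve AUC was calculated by the trapezoidal rule up to the exponential-to-stationary transition and normalised to DMSO controls on the same plate.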

Shigella flexneri = test: as above
Summary of the method: as §1

Vibrio cholerae = test: as above
Summary of the method: as §1

[2] = tested on: Yersinia pseudotuberculosis; test: as above
Summary of the method: as §1

P. vulgatus RND KO = test: growth AUC normalised to DMSO control (median) (fraction of control); higher = less growth inhibition, active = hit call of the paper
Summary of the method: (§2)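 In 96-well plates of mGAM seeded at OD578 0.01, strains that had been passaged twice overnight without oxygen were exposed to approved-drug library compounds at 20 μM with 1% DMSO. Hourly OD578 readings were taken for 24 h in an anaerobic incubator. The trapezoidal-rule area under the curve, with curves truncated at entry into stationary phase, was expressed relative to same-plate vehicle wells as the median of three biological replicates.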

P. vulgatus WT = test: as above
Summary of the method: as §2

[3] = tested on: S. enterica typhimurium WT; test: as above
Summary of the method: as §2

[4] = tested on: S. enterica typhimurium tolC KO; test: as above
Summary of the method: as §2

Measured: growth AUC normalised to DMSO control
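Throughout, for growth AUC normalised to DMSO control (median): active when median AUC fell below 0.1.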

CC1=C(/C=C/C(C)=C/C=C/C(C)=C/C(=O)O)C(C)(C)CCC1 [Retinoic acid]
inactive: [1] 1 | Shigella flexneri 0.994 | Vibrio cholerae 1 | [2] 0.998 | P. vulgatus RND KO 0.996 | P. vulgatus WT 0.992 | [3] 1 | [4] 0.993

COc1cc2nc(N(C)CCCNC(=O)C3CCCO3)nc(N)c2cc1OC (centres undefined) [Alfuzosin hydrochloride]
inactive: [1] 1.01 | Shigella flexneri 1.03 | Vibrio cholerae 1.06 | [2] 0.978 | P. vulgatus RND KO 1.02 | P. vulgatus WT 1.08 | [3] 1.01 | [4] 1.01

CC1=C(CC(=O)O)c2cc(F)ccc2/C1=C\c1ccc([S+](C)[O-])cc1 (centres undefined) [Sulindac]
inactive: [1] 0.976 | Shigella flexneri 0.994 | Vibrio cholerae 1.01 | [2] 1.03 | P. vulgatus RND KO 0.996 | P. vulgatus WT 0.968 | [3] 1 | [4] 0.984

COc1ccccc1Oc1c(NS(=O)(=O)c2ccc(C(C)(C)C)cc2)nc(-c2ncccn2)nc1OCCO [Bosentan]
inactive: [1] 1.02 | Shigella flexneri 1.03 | Vibrio cholerae 1.01 | [2] 1.01 | P. vulgatus RND KO 1 | P. vulgatus WT 1.01 | [3] 1.01 | [4] 0.985

CO[C@H]1C[C@H](O[C@H]2[C@H](C)[C@@H](O[C@@H]3O[C@H](C)C[C@H](N(C)C)[C@H]3OC(C)=O)[C@@H](C)C[C@@]3(CO3)C(=O)[C@H](C)[C@@H](OC(C)=O)[C@@H](C)[C@@H](C)OC(=O)[C@@H]2C)O[C@@H](C)[C@@H]1OC(C)=O [Troleandomycin]
inactive: [1] 0.998 | Shigella flexneri 1.01 | Vibrio cholerae 0.882 | [2] 0.999 | [3] 0.988 | [4] 0.207
active: P. vulgatus RND KO 0.0116 | P. vulgatus WT 0.00916

CCn1cc(C(=O)O)c(=O)c2cc(F)c(N3CCNC(C)C3)c(F)c21 (centres undefined) [Lomefloxacin hydrochloride]
inactive: P. vulgatus WT 0.11
active: [1] 0.00422 | Shigella flexneri 0.0101 | Vibrio cholerae 0.0243 | [2] 0.0292 | P. vulgatus RND KO 0.035 | [3] 0.0147 | [4] 0.0041

NC12CC3CC(CC(C3)C1)C2 [Adamantamine fumarate]
inactive: [1] 1.02 | Shigella flexneri 1.06 | Vibrio cholerae 1.03 | [2] 1 | P. vulgatus RND KO 1.04 | P. vulgatus WT 1.08 | [3] 0.996 | [4] 0.996

NC(N)=Nc1nc(CSCC/C(N)=N/S(N)(=O)=O)cs1 [Famotidine]
inactive: [1] 1 | Shigella flexneri 0.965 | Vibrio cholerae 0.993 | [2] 0.97 | P. vulgatus RND KO 1.01 | P. vulgatus WT 1.04 | [3] 1.01 | [4] 0.996

C=CC[N@@+]12CC[C@@]34c5ccccc5N5/C=C6/[C@H]7C[C@H]8[C@@]9(CC[N@@+]8(CC=C)C/C7=C/CO)c7ccccc7N(/C=C(/[C@@H](C[C@@H]31)/C(=C\CO)C2)[C@H]54)[C@@H]69 [Alcuronium chloride]
inactive: [1] 0.94 | Shigella flexneri 1 | Vibrio cholerae 1.09 | [2] 1.03 | P. vulgatus RND KO 1.05 | P. vulgatus WT 1.06 | [3] 1.01 | [4] 1

NCC[C@H](O)C(=O)N[C@@H]1C[C@H](N)[C@@H](O[C@H]2O[C@H](CN)[C@@H](O)[C@H](O)[C@H]2O)[C@H](O)[C@H]1O[C@H]1O[C@H](CO)[C@@H](O)[C@H](N)[C@H]1O [Amikacin hydrate]
inactive: Shigella flexneri 0.985 | Vibrio cholerae 1.01 | P. vulgatus RND KO 1.02 | P. vulgatus WT 1.04 | [3] 1 | [4] 0.995
active: [1] 0.922 | [2] 0.122

CC(C)(C)NC[C@H](O)c1ccc(O)c(CO)c1 [Levalbuterol hydrochloride]
inactive: [1] 0.95 | Shigella flexneri 1.01 | Vibrio cholerae 1.01 | [2] 0.992 | P. vulgatus RND KO 0.962 | P. vulgatus WT 0.992 | [3] 1.01 | [4] 0.997

CCCNC(C)(C)COC(=O)c1ccccc1 [Meprylcaine hydrochloride]
inactive: [1] 0.996 | Shigella flexneri 1.02 | Vibrio cholerae 1.01 | [2] 1.01 | P. vulgatus RND KO 0.984 | P. vulgatus WT 1.01 | [3] 1 | [4] 0.995

CCN(CCCCOC(=O)c1ccc(OC)c(OC)c1)C(C)Cc1ccc(OC)cc1 (centres undefined) [Mebeverine hydrochloride]
inactive: [1] 1.01 | Shigella flexneri 1.03 | Vibrio cholerae 1.02 | [2] 1.01 | P. vulgatus RND KO 1.01 | P. vulgatus WT 1.01 | [3] 1 | [4] 0.934

CC(=O)O[C@H]1C[C@@]2(C)[C@@H](C[C@@H](O)[C@H]3[C@@]4(C)CC[C@@H](O)[C@@H](C)[C@@H]4CC[C@@]32C)/C1=C(\CCC=C(C)C)C(=O)O [Fusidic acid sodium salt]
inactive: [1] 0.997 | Shigella flexneri 0.974 | Vibrio cholerae 0.927 | [3] 0.989
active: [2] 0.824 | P. vulgatus RND KO 0.0166 | P. vulgatus WT 0.0143 | [4] 0.0407

CC(Cc1cccc(C(F)(F)F)c1)NCCOC(=O)c1ccccc1 (centres undefined) [Benfluorex]
inactive: [1] 0.94 | Shigella flexneri 0.968 | [2] 1.01 | P. vulgatus RND KO 0.956 | P. vulgatus WT 0.975 | [3] 0.986 | [4] 0.98
active: Vibrio cholerae 0.869

CCCN(CCC)C(=O)C(CCC(=O)O)NC(=O)c1ccccc1 (centres undefined) [Proglumide]
inactive: [1] 1.01 | Shigella flexneri 1.04 | Vibrio cholerae 1.05 | [2] 1.02 | P. vulgatus RND KO 1.02 | P. vulgatus WT 1.06 | [3] 1 | [4] 0.99

CCOC(=O)[N-]c1c[n+](N2CCOCC2)no1 [Molsidomine]
inactive: [1] 1.02 | Shigella flexneri 1.02 | Vibrio cholerae 1.03 | [2] 1.01 | P. vulgatus RND KO 0.999 | P. vulgatus WT 0.991 | [3] 1 | [4] 1.01

COC(=O)C1=C(C#N)NC(C)=C(C(=O)OC(C)C)C1c1cccc([N+](=O)[O-])c1 (centres undefined) [Nilvadipine]
inactive: [1] 1.01 | Shigella flexneri 1.03 | Vibrio cholerae 1.02 | [2] 1.02 | P. vulgatus RND KO 1.15 | P. vulgatus WT 1.12 | [3] 1 | [4] 0.922

CC(=O)c1ccc2c(c1)N(CCCN(C)C)c1ccccc1S2 [Acetopromazine maleate salt]
inactive: [1] 1 | Shigella flexneri 1 | Vibrio cholerae 0.888 | [2] 0.949 | P. vulgatus RND KO 0.984 | P. vulgatus WT 0.963 | [3] 1 | [4] 0.969

COc1ccc([C@@H]2CC(=O)c3c(O)cc(O[C@@H]4O[C@H](CO[C@@H]5O[C@@H](C)[C@H](O)[C@@H](O)[C@H]5O)[C@@H](O)[C@H](O)[C@H]4O)cc3O2)cc1O [Hesperidin]
inactive: [1] 1.03 | Shigella flexneri 1.04 | Vibrio cholerae 1.07 | [2] 1.01 | P. vulgatus RND KO 1.03 | P. vulgatus WT 1 | [3] 1 | [4] 1.01

CC(C)(Oc1ccc(Cl)cc1)C(=O)O [Clofibric acid]
inactive: [1] 0.995 | Shigella flexneri 1 | Vibrio cholerae 0.986 | [2] 0.996 | P. vulgatus RND KO 0.998 | P. vulgatus WT 1.01 | [3] 0.996 | [4] 1

NCCCCCC(=O)O [Aminocaproic acid]
inactive: [1] 0.999 | Shigella flexneri 1.06 | Vibrio cholerae 1.07 | [2] 1.02 | P. vulgatus RND KO 1.07 | P. vulgatus WT 1.1 | [3] 1.02 | [4] 1

OCCN(CCO)c1nc(N2CCCCC2)c2nc(N(CCO)CCO)nc(N3CCCCC3)c2n1 [Dipyridamole]
inactive: [1] 1.01 | Shigella flexneri 1.01 | Vibrio cholerae 1.01 | [2] 1 | P. vulgatus RND KO 1 | P. vulgatus WT 0.997 | [3] 1.02 | [4] 0.956

CCCNC(C)C(=O)Nc1ccccc1C (centres undefined) [Prilocaine hydrochloride]
inactive: [1] 0.987 | Shigella flexneri 1 | Vibrio cholerae 1 | [2] 0.998 | P. vulgatus RND KO 0.99 | P. vulgatus WT 1 | [3] 0.992 | [4] 0.993

CCCc1cc(C(N)=S)ccn1 [Prothionamide]
inactive: [1] 1 | Shigella flexneri 1 | Vibrio cholerae 1.01 | [2] 1 | P. vulgatus RND KO 0.988 | P. vulgatus WT 0.997 | [3] 0.987 | [4] 0.981

CN1CCCCC1CCN1c2ccccc2Sc2ccc([S+](C)[O-])cc21 (centres undefined) [Mesoridazine besylate]
inactive: [1] 0.993 | Shigella flexneri 0.978 | Vibrio cholerae 0.949 | [2] 1.01 | P. vulgatus RND KO 0.941 | P. vulgatus WT 0.885 | [3] 0.997 | [4] 0.944

CNC(=C[N+](=O)[O-])NCCSCc1csc(CN(C)C)n1 [Nizatidine]
inactive: [1] 0.998 | Shigella flexneri 0.989 | Vibrio cholerae 0.997 | [2] 1 | P. vulgatus RND KO 1.03 | P. vulgatus WT 1.04 | [3] 1.02 | [4] 0.989

NS(=O)(=O)c1cc(C2(O)NC(=O)c3ccccc32)ccc1Cl (centres undefined) [Chlorthalidone]
inactive: [1] 1 | Shigella flexneri 0.989 | Vibrio cholerae 0.995 | [2] 0.994 | P. vulgatus RND KO 1 | P. vulgatus WT 0.986 | [3] 1 | [4] 0.998
